{"source": "ChEMBL document CHEMBL4513146", "about": "“CO-ADD screening of Karazin Kharkiv National University (Ukraine) compounds”", "note": "Measured potencies and affinities stand elsewhere.", "data": [{"tested_on": "Staphylococcus aureus", "settings": "Concentration 32 ug.mL-1;; ASSAY_TEST Inhibition of Bacterial Growth; detection method Absorption (OD600); MEDIA CAMHB; plate type 384well; NBS; CORNING #3640; time 18 hr", "units": {"Inhibition": "%"}, "values": [{"compound": "Cc1nnc2c(=O)n(CC(=O)Nc3ccc(Br)cc3)c3ccccc3n12", "Inhibition": -6.47}, {"compound": "COc1ccc(Cn2nc3ccc(-c4ccc(Cl)cc4)nn3c2=O)cc1F", "Inhibition": 12.92}, {"compound": "COc1ccccc1-n1ccn2c(SCC(=O)Nc3ccc(C)cc3C)nnc2c1=O", "Inhibition": 14.03}, {"compound": "CCc1cccc(NC(=O)Cn2c(=O)c3nnc(C(C)C)n3c3ccccc32)c1", "Inhibition": 12.07}, {"compound": "O=C(CSc1nnc2c3cc(-c4ccccc4)nn3ccn12)Nc1cccc(Br)c1", "Inhibition": 9.78}, {"compound": "Cc1cccc(NC(=O)Cn2nc3c(SCc4ccccc4)nccn3c2=O)c1C", "Inhibition": -0.26}, {"compound": "COc1ccc(CNC(=O)Cn2nc3c4cc(-c5ccc(Cl)cc5)nn4ccn3c2=O)cc1", "Inhibition": 6.34}, {"compound": "COc1ccc(-c2cc3c4nn(CC(=O)Nc5cc(Cl)ccc5C)c(=O)n4ccn3n2)cc1", "Inhibition": 5.04}, {"compound": "CCOc1ccc(-n2ccn3c(SCC(=O)Nc4cccc(Cl)c4)nnc3c2=O)cc1", "Inhibition": -0.75}, {"compound": "CCOc1ccc(-n2ccn3c(SCC(=O)c4ccc(F)cc4)nnc3c2=O)cc1", "Inhibition": 21.72}, {"compound": "O=C(CSc1nnc2c(=O)n(-c3ccc(Br)cc3)ccn12)c1ccc(F)cc1", "Inhibition": 0.43}, {"compound": "Cc1ccc(-c2ccc3nn(Cc4cccc(Br)c4)c(=O)n3n2)cc1C", "Inhibition": 9.24}, {"compound": "COc1cccc(-n2ccn3c(SCc4c(F)cccc4Cl)nnc3c2=O)c1", "Inhibition": 2.96}, {"compound": "Cc1c(Cl)cccc1NC(=O)Cn1nc2c(N3CCOCC3)nc3ccccc3n2c1=O", "Inhibition": 6.58}, {"compound": "CC(C)c1nnc2c(SCC(=O)Nc3ccc(Br)cc3F)nc3ccccc3n12", "Inhibition": 6.04}, {"compound": "CC(C)c1nnc2c(SCC(=O)Nc3ccc(C#N)cc3)nc3ccccc3n12", "Inhibition": 2.21}, {"compound": "Cc1ccc(-c2ccc3nn(Cc4nc(-c5ccc(Cl)cc5)no4)c(=O)n3n2)cc1C", "Inhibition": 0}, {"compound": "COc1ccc(NC(=O)Cn2nc3c(N4CCCC4)nccn3c2=O)cc1", "Inhibition": 5.17}, {"compound": "COc1ccc(-c2nc(CSc3nc4ccccc4n4c(C(C)C)nnc34)c(C)o2)cc1", "Inhibition": -9.17}, {"compound": "COc1ccc(N(Cc2ccc(Cl)cc2)S(=O)(=O)c2ccc3nncn3c2)cc1", "Inhibition": -6.81}, {"compound": "Cc1cccc(CN(c2ccc(F)cc2)S(=O)(=O)c2ccc3nnc(C)n3c2)c1", "Inhibition": 5.07}, {"compound": "CCOc1ccc(C(=O)CSc2nnc3c(=O)n(-c4ccc(C)c(C)c4)ccn23)cc1", "Inhibition": 9.97}, {"compound": "Cc1cccc(NC(=O)Cn2nc3ccc(-c4ccc(Cl)cc4)nn3c2=O)c1", "Inhibition": 7.34}, {"compound": "Cc1ccc(Cl)cc1NC(=O)CSc1nnc2c(=O)n(-c3ccccc3)ccn12", "Inhibition": 7.91}, {"compound": "N#CCn1nc2n(Cc3ccc(F)cc3)c(=O)c3ccccc3n2c1=O", "Inhibition": 1.37}, {"compound": "CC(C)c1ccc(NC(=O)Cn2nc3c(Sc4ccccc4)nccn3c2=O)cc1", "Inhibition": -14.37}, {"compound": "CCOc1ccc(NC(=O)Cn2nc3c(Sc4cccc(F)c4)nccn3c2=O)cc1", "Inhibition": 1.32}, {"compound": "O=c1c2sccc2n2c(=O)n(Cc3ccccc3Cl)nc2n1CCc1ccccc1", "Inhibition": 10.44}, {"compound": "CCc1ccc(N(Cc2ccccc2)S(=O)(=O)c2cccn3c(CC)nnc23)cc1", "Inhibition": 13.69}, {"compound": "COc1ccc(-c2cc3c4nn(CC(=O)Nc5ccc(OC)c(Cl)c5)c(=O)n4ccn3n2)cc1", "Inhibition": -2.49}, {"compound": "Cc1ccc(-n2ccn3c(SCC#N)nnc3c2=O)cc1C", "Inhibition": 11.84}, {"compound": "CCOc1ccc(-n2ccn3c(SCC(=O)c4cccc(OC)c4)nnc3c2=O)cc1", "Inhibition": 10.49}, {"compound": "NC(=O)CSc1nnc2c(=O)n(-c3ccc(F)cc3)ccn12", "Inhibition": 22.03}, {"compound": "CCCCc1ccc(NC(=O)CSc2nc3ccccc3n3c(C(C)C)nnc23)cc1", "Inhibition": -8.95}, {"compound": "Cc1ccc(Oc2nccn3c(=O)n(CC(=O)NCCC4=CCCCC4)nc23)cc1", "Inhibition": 4.93}, {"compound": "CC(=O)c1ccc(NC(=O)Cn2nc3ccc(-c4ccc(C)c(C)c4)nn3c2=O)cc1", "Inhibition": 9.12}, {"compound": "Cc1nnc2ccc(S(=O)(=O)N(Cc3ccc(F)cc3)c3cc(F)cc(F)c3)cn12", "Inhibition": 4.18}, {"compound": "O=C(Cn1nc2c3c4c(sc3ncn2c1=O)CCCC4)NCc1ccccc1Cl", "Inhibition": -19.92}, {"compound": "CCOC(=O)c1ccc(NC(=O)Cn2nc3ccc(SCc4ccc(Cl)cc4)nn3c2=O)cc1", "Inhibition": -0.24}, {"compound": "COCCCNC(=O)CSc1nnc2c(=O)n(Cc3ccc(F)cc3)ccn12", "Inhibition": 10.54}]}]}
